Residual activity data for one compound are collected here from ChEMBL document CHEMBL2218924, “A broad activity screen in support of a chemogenomic map for kinase signalling research and drug discovery” (Biochem J, 2013).

Assay [1] deals with T1, Serine/threonine-protein kinase TBK1 (Homo sapiens) (UniProt Q9UHD2).
T1 sequence (whole entry): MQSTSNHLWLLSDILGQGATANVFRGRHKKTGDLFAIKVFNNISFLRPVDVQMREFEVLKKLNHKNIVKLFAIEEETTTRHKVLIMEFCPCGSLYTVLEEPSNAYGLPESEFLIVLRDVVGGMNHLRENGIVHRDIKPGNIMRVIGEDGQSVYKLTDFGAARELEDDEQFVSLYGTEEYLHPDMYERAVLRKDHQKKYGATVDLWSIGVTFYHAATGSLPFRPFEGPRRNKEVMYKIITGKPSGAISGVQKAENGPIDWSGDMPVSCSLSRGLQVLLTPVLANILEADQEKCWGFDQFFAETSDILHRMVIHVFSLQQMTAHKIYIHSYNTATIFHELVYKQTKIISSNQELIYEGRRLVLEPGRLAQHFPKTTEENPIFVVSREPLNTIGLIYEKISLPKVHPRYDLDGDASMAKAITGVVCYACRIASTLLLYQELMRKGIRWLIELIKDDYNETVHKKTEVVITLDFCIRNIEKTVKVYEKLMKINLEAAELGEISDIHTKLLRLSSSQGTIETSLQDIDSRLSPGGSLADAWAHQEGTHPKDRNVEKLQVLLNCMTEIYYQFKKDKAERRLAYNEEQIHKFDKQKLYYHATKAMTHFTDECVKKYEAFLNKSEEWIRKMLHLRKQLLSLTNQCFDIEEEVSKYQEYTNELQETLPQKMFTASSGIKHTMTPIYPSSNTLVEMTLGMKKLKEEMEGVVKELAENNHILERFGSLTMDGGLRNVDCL
The following applies: at 10 µM.

The target in assay [2] is T2, TGF-beta receptor type-1 (Homo sapiens) (UniProt P36897).
T2 sequence (whole entry): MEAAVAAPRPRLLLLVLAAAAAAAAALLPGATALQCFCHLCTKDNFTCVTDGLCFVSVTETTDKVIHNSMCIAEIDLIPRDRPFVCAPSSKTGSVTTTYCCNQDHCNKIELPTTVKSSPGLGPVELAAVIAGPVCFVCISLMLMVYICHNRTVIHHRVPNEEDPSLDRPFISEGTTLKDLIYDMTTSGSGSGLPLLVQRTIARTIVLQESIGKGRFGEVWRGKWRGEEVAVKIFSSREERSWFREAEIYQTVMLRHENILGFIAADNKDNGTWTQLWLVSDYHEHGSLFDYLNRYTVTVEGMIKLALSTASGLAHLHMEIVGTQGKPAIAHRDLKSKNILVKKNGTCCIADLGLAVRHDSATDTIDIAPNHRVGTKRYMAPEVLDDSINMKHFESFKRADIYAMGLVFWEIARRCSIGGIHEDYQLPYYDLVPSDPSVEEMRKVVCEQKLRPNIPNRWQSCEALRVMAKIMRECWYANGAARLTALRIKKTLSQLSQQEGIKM
Particulars: at 1 µM.

In assay [3] the target is T2, TGF-beta receptor type-1 (Homo sapiens). Particulars: at 10 µM.
The target of assay [4] is Insulin-like growth factor 1 receptor (Homo sapiens) (UniProt P08069). Particulars: at 1 µM.
The target is the same in assay [5]. Particulars: at 10 µM.
Assay [6] deals with T3, Inhibitor of nuclear factor kappa-B kinase subunit alpha (Homo sapiens) (UniProt O15111).
T3 sequence (whole entry): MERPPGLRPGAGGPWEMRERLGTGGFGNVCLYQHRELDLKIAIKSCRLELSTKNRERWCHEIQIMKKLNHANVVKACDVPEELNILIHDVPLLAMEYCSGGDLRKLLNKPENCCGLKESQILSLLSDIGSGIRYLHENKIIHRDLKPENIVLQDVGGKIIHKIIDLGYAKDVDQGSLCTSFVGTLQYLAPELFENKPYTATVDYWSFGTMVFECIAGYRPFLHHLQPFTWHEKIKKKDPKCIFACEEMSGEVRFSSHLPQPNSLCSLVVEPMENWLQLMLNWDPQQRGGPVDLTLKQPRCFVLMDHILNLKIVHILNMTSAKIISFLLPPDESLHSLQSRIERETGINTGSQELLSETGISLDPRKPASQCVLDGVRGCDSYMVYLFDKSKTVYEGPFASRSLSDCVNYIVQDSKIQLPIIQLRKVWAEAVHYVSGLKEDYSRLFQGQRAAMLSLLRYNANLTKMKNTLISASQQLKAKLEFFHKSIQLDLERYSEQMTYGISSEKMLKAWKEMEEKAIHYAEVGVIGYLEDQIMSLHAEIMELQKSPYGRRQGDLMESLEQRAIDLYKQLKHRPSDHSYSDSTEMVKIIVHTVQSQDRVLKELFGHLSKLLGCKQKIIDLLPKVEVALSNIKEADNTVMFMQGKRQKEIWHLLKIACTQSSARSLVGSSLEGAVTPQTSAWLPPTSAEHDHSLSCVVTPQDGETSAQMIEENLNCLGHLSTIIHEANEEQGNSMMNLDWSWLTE
The following applies: at 1 µM.

Assay [7] deals with T3, Inhibitor of nuclear factor kappa-B kinase subunit alpha (Homo sapiens). The following applies: at 10 µM.
The target in assay [8] is T4, Inhibitor of nuclear factor kappa-B kinase subunit beta (Homo sapiens) (UniProt O14920).
T4 sequence (whole entry): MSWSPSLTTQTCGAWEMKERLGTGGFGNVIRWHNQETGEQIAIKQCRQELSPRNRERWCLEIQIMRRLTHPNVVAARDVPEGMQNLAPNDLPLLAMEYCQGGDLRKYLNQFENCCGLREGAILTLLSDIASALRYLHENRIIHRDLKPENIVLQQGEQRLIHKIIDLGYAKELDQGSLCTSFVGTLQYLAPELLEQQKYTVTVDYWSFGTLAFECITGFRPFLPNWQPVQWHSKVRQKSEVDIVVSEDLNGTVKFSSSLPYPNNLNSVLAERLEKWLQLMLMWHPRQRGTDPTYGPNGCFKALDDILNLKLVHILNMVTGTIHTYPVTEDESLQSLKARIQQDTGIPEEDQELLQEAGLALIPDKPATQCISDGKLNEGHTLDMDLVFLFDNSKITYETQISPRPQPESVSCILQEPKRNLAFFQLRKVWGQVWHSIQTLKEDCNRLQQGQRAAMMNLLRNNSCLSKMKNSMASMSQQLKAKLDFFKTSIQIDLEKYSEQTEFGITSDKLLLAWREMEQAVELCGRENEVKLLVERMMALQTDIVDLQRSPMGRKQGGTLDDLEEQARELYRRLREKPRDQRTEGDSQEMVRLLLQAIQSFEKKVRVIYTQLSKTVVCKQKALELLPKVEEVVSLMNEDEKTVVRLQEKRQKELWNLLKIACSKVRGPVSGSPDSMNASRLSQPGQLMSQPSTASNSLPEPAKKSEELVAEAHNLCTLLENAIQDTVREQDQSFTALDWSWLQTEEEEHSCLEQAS
Particulars: at 1 µM.

Assay [9] addresses T4, Inhibitor of nuclear factor kappa-B kinase subunit beta (Homo sapiens). The following applies: at 10 µM.
The target of assay [10] is Insulin receptor (Homo sapiens) (UniProt P06213). The following applies: at 1 µM.

One may read the residual activity as the signal under treatment as a percentage of the control signal.

Insulin-like growth factor 1 receptor (Homo sapiens), sequence (P08069 31-736 limits assumed): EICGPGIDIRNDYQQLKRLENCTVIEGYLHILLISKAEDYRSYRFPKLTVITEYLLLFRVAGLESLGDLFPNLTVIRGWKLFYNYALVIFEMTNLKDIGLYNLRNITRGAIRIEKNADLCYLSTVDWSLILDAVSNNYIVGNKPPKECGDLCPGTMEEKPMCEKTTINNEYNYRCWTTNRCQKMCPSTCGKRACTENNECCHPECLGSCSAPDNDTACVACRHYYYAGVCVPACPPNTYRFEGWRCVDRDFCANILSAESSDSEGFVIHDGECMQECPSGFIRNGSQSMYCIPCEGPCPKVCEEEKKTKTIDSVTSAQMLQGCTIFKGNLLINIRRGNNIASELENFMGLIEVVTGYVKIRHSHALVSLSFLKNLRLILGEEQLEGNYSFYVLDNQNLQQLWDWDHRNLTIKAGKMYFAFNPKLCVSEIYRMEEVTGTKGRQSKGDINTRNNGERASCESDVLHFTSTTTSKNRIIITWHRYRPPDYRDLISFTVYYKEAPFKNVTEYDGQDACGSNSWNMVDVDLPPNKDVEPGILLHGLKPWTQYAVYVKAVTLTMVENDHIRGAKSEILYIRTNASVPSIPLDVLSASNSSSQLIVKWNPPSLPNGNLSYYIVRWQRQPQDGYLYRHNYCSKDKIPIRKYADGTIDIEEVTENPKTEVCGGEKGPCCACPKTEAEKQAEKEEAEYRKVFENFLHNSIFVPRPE
Insulin-like growth factor 1 receptor (Homo sapiens), sequence (P08069 741-1367 limits assumed): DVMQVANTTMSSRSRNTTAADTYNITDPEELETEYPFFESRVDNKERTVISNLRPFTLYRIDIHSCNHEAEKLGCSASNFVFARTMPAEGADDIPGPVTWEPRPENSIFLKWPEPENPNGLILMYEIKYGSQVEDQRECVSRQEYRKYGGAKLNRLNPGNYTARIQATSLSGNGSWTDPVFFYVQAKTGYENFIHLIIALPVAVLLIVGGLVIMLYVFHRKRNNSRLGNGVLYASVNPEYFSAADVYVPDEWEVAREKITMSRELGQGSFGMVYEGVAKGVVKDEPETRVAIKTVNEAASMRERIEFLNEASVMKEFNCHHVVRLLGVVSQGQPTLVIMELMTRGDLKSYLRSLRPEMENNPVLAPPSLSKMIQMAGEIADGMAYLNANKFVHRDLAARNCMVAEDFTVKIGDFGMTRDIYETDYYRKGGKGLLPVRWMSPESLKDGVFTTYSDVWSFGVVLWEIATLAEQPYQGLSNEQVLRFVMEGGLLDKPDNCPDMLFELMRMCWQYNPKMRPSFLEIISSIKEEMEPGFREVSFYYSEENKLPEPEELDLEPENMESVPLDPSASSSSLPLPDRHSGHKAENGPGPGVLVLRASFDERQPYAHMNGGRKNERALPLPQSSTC
Insulin receptor (Homo sapiens), sequence (P06213 28-758 limits assumed): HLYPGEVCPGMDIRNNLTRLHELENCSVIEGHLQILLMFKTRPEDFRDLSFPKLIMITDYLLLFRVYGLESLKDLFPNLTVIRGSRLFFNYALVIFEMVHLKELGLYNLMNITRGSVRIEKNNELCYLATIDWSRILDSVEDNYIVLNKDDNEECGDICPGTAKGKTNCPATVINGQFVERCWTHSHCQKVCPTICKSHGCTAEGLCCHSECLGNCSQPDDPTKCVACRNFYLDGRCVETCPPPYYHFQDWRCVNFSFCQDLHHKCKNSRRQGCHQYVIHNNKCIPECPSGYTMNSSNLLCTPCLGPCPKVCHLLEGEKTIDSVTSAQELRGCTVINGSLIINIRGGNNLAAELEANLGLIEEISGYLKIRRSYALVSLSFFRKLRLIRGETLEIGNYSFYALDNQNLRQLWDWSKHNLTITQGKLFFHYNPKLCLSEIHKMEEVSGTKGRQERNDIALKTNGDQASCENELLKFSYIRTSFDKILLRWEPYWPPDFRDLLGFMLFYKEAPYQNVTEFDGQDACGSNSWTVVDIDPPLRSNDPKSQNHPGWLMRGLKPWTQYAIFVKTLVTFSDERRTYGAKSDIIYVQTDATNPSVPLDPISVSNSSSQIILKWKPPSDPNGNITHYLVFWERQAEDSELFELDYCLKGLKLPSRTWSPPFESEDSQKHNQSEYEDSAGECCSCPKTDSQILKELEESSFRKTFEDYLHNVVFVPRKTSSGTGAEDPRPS
Insulin receptor (Homo sapiens), sequence (P06213 763-1382 limits assumed): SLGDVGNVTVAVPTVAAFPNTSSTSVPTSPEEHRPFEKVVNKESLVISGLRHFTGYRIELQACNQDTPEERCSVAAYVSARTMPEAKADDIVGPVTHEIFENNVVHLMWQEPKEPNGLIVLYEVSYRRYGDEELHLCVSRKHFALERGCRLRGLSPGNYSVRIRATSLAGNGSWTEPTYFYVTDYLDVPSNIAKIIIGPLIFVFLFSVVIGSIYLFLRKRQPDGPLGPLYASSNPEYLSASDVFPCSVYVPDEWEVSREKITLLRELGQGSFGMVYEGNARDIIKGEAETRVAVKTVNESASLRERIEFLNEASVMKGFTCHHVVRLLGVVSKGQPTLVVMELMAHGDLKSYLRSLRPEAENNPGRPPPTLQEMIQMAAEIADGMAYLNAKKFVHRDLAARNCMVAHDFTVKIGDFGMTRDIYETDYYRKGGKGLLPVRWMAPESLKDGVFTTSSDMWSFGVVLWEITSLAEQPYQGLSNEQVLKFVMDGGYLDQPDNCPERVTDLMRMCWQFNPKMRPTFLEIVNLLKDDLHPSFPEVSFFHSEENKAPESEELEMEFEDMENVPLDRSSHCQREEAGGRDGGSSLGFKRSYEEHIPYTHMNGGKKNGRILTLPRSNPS

Regarding `O=C1Nc2cc(Br)ccc2/C1=C1/Nc2ccccc2/C1=N\O`, the residual activity in [1] is 15%; in assay [2], 88%; in assay [3] it was 77%; in assay [4] it was 99%; in assay [5] it was 101%; in assay [6], 105%. In addition, the residual activity in assay [7] was determined as 100%; in assay [8], 101%; in assay [9] it was 85%; in [10], 75%.
